Only some compounds are listed: those with a hit (about 4.1% of all), similar ones and a draw of the others.
FAS TE block = FAS thioesterase domain inhibitors, primary screen, biochemical, fluorescence intensity, uHTS | recombinant FAS-TE, OMFH fluorogenic substrate, fluorescence endpoint | inhibition, % at 15 µM | Fatty acid synthase (Homo sapiens), P49327 | 360,000 compounds, 0.67% hits;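 active = compounds whose normalised, plate-corrected inhibition of enzyme fluorescence in the single-dose primary screen is 50% or more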
beta cell repl = inducers of MIN6 beta-cell proliferation, primary screen, ATP luminescence, uHTS; MIN6 cells proliferation, ATPlite luminescence, 48 h; cells starved in 0.2% serum; 100% = growth in 10% serum; proliferation, % at 10 µM; 330,000 compounds, 0.29% hits;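 active = compounds whose signal lies at least 3.5 SD above the mean of all wells on their plate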
GRIN3A LBD mod = binders of NR3A ligand-binding domain, primary screen, biophysical, differential scanning fluorimetry, uHTS | Glutamate receptor ionotropic, NMDA 3A (GRIN3A) ligand-binding domain | NR3A LBD differential scanning fluorimetry, Tm shift; 0% = protein alone, 100% = glycine-bound protein | Tm shift relative to glycine control, % at 25 µM | 340,000 compounds, 2.5% hits;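 active = melting temperature shift of at least 10% of the positive control shift, at one fixed dose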
MPTP block = mitochondrial permeability transition pore inhibitors, primary screen, biochemical, isolated mouse mitochondria, absorbance; 360,000 compounds, 1.4% hits; AID 602449, 2012; Ca2+ swelling absorbance, 30 min; inhibition, % at 10 µM;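 active = inhibition of 50% or more, scaled per plate between neutral and stimulator controls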
pCIP destab = p/CIP-EGFP fusion destabilizers, primary screen, fluorescence, F442A cells; decrease of EGFP signal, % at 10 µM; 290,000 compounds, 0.01% hits; 16 h;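 active = EGFP signal decrease of at least 30% at 10 µM or well 3 SD below plate mean, unless failing retest; inactive = the rest, including hits failing retest or dose response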
Each line names hits and unclear results; the compound was inactive in the other large screens.

CC(C)Cn1cnc2c(SCCc3ccccc3)nc(N)nc21	none (no result: beta cell repl, pCIP destab)
COc1ccc(/C=N/NC(=O)CCCOc2ccc(Cl)cc2Cl)cc1[N+](=O)[O-]	GRIN3A LBD mod 12
O=c1[nH]c2ccc(S(=O)(=O)N3CCN(Cc4ccccc4)CC3)cc2[nH]c1=O	GRIN3A LBD mod 11
Cn1c(=O)cc(C(=O)N/N=C/c2ccc(Cl)cc2)[nH]c1=O	GRIN3A LBD mod 13.4
COC(=O)c1sccc1NC(=O)Nc1ccc(C)c(C)c1	none
CCOc1cccc(SCc2noc(C(=O)NCC3CCCO3)c2C(=O)O)c1 (stereo not given)	GRIN3A LBD mod 17
Clc1ccc(-c2c[nH]c3ccccc23)nn1	GRIN3A LBD mod 18.1
COc1ccc(NS(=O)(=O)c2ccc3nc(COc4ccc5ccccc5c4)[nH]c3c2)cc1	GRIN3A LBD mod 25.4
Cc1ccc2c(c1)c1c3n2CCN(C(=O)C2CC2)C3CCC1 (stereo not given)	none
CCOC(=O)C1CCCN(C(=O)COc2ccc(C(C)(C)C)cc2)CC1 (stereo not given)	none (no result: beta cell repl, GRIN3A LBD mod, pCIP destab)
CCCNC(=O)C1(C)CCCN(C(=O)c2ccc(F)c(Cl)c2)C1 (stereo not given)	none (no result: beta cell repl, GRIN3A LBD mod, pCIP destab)
Nc1ncc(Br)cc1S(=O)(=O)NCCC(=O)Nc1cccc(Cl)c1	GRIN3A LBD mod 22.5
COc1ccc(OC)c(NC(=O)c2cc(-c3cc(C)cc(C)c3O)n[nH]2)c1	GRIN3A LBD mod 20.0
Oc1[nH]c2ccc(Br)cc2c1N=NC(=S)Nc1ccc(F)cc1	GRIN3A LBD mod 18
O=C1CCC[C@@H]2C=C[C@H](c3ccc(Br)cc3)[C@H]3CCN1[C@@H]32	none (no result: beta cell repl, GRIN3A LBD mod, pCIP destab)
C[C@H](CO)N1C[C@H](C)[C@@H](CN(C)C(=O)Nc2ccc(C(F)(F)F)cc2)Oc2ccc(NC(=O)Nc3ccc(C(F)(F)F)cc3)cc2C1=O	GRIN3A LBD mod 10.1 (no result: pCIP destab)
COCCNC(=S)Nc1cc2oc3ccccc3c2cc1OC	none
C[C@@H]1CN([C@H](C)CO)C(=O)c2cc(NC(=O)Nc3ccc(C(F)(F)F)cc3)ccc2O[C@H]1CN(C)C(=O)Nc1ccc(F)cc1	GRIN3A LBD mod 18.4 (no result: beta cell repl, pCIP destab)
O=C(CNc1cccc2ccccc12)N/N=C/c1cccc(Oc2ccccc2)c1	GRIN3A LBD mod 17
COc1ccc(N(CCC(=O)Nc2ccccc2F)S(=O)(=O)c2ccc(C)cc2C)cc1	none (no result: pCIP destab)
C/C(N)=C(/C#N)C(=O)CSc1nnc(-c2ccccc2Br)o1	none
Cc1ccc2ccccc2c1C(O)c1ncc(-c2ccccc2)[nH]1 (stereo not given)	none (no result: beta cell repl, GRIN3A LBD mod, pCIP destab)
Cc1cccc(NC(=S)NCCc2c[nH]c3ccccc23)c1	GRIN3A LBD mod 28
Cc1c(CC(=O)NCC(=O)NCC(=O)N[C@@H](Cc2ccccc2)C(=O)O)c(=O)oc2c(C)c(O)ccc12	none (no result: beta cell repl, GRIN3A LBD mod, pCIP destab)
CC(CNc1ccc(Cl)cc1)(CNc1ccc(Cl)cc1)[N+](=O)[O-]	GRIN3A LBD mod 25 (no result: beta cell repl, pCIP destab)
O=C(O)c1ccc(NC(=S)NC2CCCCC2)cc1	none
COC(=O)[C@@]12C[C@@H](CC(=O)NCC3CCCCC3)C(=O)N(Cc3ccco3)C1=CCC(C)(C)C2	none (no result: FAS TE block, beta cell repl, GRIN3A LBD mod, pCIP destab)
CN1CCN(CCC(=O)N2c3ccccc3Sc3ccc(Cl)cc32)CC1	none
COc1ccc(C)cc1NC(=O)c1cccc(C(=O)Nc2cc(C)ccc2OC)c1	none
Nc1ccc(C(=O)N/N=C/c2c[nH]c3ccccc23)cc1	GRIN3A LBD mod 21.5
Nc1nonc1-n1nnc(C(=O)N/N=C/c2cccc(Cl)c2)c1CSc1ccc(Cl)cc1	GRIN3A LBD mod 33.2
CCOC(=O)[C@]12CCC=C1N(Cc1cccc3ccccc13)C(=O)[C@H](CC(=O)N1CCN(C(=O)c3ccco3)CC1)C2	none (no result: beta cell repl, GRIN3A LBD mod, pCIP destab)
CCOc1cc(/C=N/NC(=O)c2nn(C)cc2Br)ccc1OCc1ccccc1	GRIN3A LBD mod 10.2
CC1C(=O)C(C)C(c2ccc(Br)cc2)NC1c1ccc(Br)cc1 (stereo not given)	none
CCC12C(=Nc3c(Cl)cccc31)C[C@@H]1CCN3C(=O)CCC[C@H]2[C@H]13 (stereo not given in full)	none (no result: beta cell repl, pCIP destab)
COCC(=O)N[C@H]1CC[C@@H](CC(=O)NCc2ccccc2OC)O[C@@H]1CO	none (no result: FAS TE block, beta cell repl, GRIN3A LBD mod, pCIP destab)
Cc1ccc(-c2nc(SCC(=O)Nc3cc(S(=O)(=O)N4CCCCC4)ccc3Cl)n[nH]2)cc1	GRIN3A LBD mod 11.8
COc1ccc(C)cc1NC(=O)C(Sc1nnc2ccccn12)c1ccccc1 (stereo not given)	GRIN3A LBD mod 15
O=CN1N=C(c2ccccc2)CC1c1ccc(Cl)cc1 (stereo not given)	none
NC(=O)c1c(/N=C/c2cccnc2)sc2c1CCCC2	GRIN3A LBD mod 11.0
C=CCn1c(SCC(=O)Nc2cc(C)on2)nc2ccccc21	none (no result: beta cell repl, GRIN3A LBD mod, pCIP destab)
Cc1[nH]n(-c2ccccc2)c(=O)c1N=Nc1ccccc1O	GRIN3A LBD mod 10
Cn1cccc1/C=C1\SC(=Nc2cccc(O)c2)NC1=O	GRIN3A LBD mod 26.1
COCCNC(=O)C(c1ccc(F)cc1)N(C(=O)CCC(=O)Nc1nccs1)c1cccc(C)c1 (stereo not given)	none
C[C@H]1CN([C@@H](C)CO)C(=O)CCCn2nncc2CO[C@H]1CN(C)C(=O)c1ccccc1	none (no result: beta cell repl, GRIN3A LBD mod, pCIP destab)
COc1ccccc1OCC(=O)Nc1ccc2c(c1)C(=O)N(CC1CCCO1)C2=O (stereo not given)	none
CCCNC(=O)C1(C)CCN(C(=O)COCc2ccccc2)C1 (stereo not given)	none (no result: beta cell repl, GRIN3A LBD mod, pCIP destab)
COC(=O)c1ccc(-n2nnnc2SCC(=O)N2CCCCC2)cc1	GRIN3A LBD mod 37
C/C(=N\NC(=O)c1nnn(-c2nonc2N)c1CN(C)c1ccccc1)c1cccs1	GRIN3A LBD mod 11
O=C(c1cccc(Cl)c1)N1CCN(Cc2ccncc2)CC1	pCIP destab 29 (no result: beta cell repl)
CCOc1ccc(Br)cc1C1=CC(=O)C[C@H](c2ccc(OC)cc2)C1	GRIN3A LBD mod 16 (no result: pCIP destab)
C=C(C)COc1ccc(-c2nc(N)ncc2-c2ccc(Br)cc2)c(O)c1	GRIN3A LBD mod 12
COc1ccc(OC)c(N=c2ssnc2Cl)c1	none
CCN(CC)CCN1C(=O)c2ccccc2NC1c1ccc(F)cc1 (stereo not given)	none
CCOc1ccc(S(=O)(=O)Nc2cccc(OC)c2)cc1	GRIN3A LBD mod 11
CC(C)C[C@H]1CNC(=S)N1C[C@H]1CCCN1C[C@H](Cc1ccccc1)N1C[C@H](Cc2ccc(O)cc2)N(CCc2ccccc2)C1=S	none (no result: beta cell repl, GRIN3A LBD mod, pCIP destab)
O=C1N=c2ccccc2=C1c1sc(=S)n(Cc2ccccc2Cl)c1O	GRIN3A LBD mod 19.4

Screening results from PubChem.
